Test results taken from PubChem BioAssay (Tox21).
Inconclusive results are not listed. Where a call stands in place of a potency, no number is given. The source made the active and inactive calls. The call rests on the fitted dose curve.
Potency means the concentration at half of the fitted maximal effect.

What follows are molecules tested against 5-hydroxytryptamine receptor 2A (Homo sapiens) (UniProt P28223) (assay: 5-hydroxytryptamine receptor 2A (HTR2A) small molecule agonists, cell-based qHTS assay (AID 1963587; further: nearly all actives have a fitted effect of over 30% in size)). Conditions: HTR2A-CHO cells, calcium flux fluorescence, agonist mode; series mostly up to 76.8 µM.
Chain of 5-hydroxytryptamine receptor 2A (Homo sapiens) (P28223 whole entry, looked up): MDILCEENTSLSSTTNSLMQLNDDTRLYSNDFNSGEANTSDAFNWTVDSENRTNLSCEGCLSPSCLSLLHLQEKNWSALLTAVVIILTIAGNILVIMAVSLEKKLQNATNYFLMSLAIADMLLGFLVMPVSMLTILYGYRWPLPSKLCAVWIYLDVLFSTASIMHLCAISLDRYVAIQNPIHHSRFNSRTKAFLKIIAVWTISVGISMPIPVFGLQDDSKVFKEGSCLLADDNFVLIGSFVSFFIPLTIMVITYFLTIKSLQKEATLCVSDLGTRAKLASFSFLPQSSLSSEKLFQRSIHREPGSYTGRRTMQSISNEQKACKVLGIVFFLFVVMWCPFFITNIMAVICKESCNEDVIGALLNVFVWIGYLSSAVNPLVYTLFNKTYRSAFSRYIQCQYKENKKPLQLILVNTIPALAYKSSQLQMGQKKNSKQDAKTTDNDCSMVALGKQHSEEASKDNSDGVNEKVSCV
Text: National Center for Advancing Translational Sciences [NCATS]
Division of Preclinical Innovation [DPI]
U.S. Environmental Protection Agency [EPA]
National Institutes of Environmental Health Sciences [NIEHS]
National Toxicology Program [NTP]
U.S. Food and Drug Administration [FDA]
The HTR2A receptor is a subtype of the 5-HT2 receptor that belongs to the serotonin receptor family and is a G protein-coupled receptor (GPCR). The HTR2A-CHO cell line stably expressing human 5-hydroxytryptamine receptor 2A (HTR2A) can be used for screening agonists of interactions between 5-HT2 and its ligands. The HTR2A-CHO calcium flux assay is a homogeneous fluorescence-based assay for detecting the intracellular calcium level using FDSS kinetic plate reader system.
HTR2A-CHO cells were dispensed at 2000 cells/3uL/well in 1536-well black-clear bottom plates using a Multidrop Dispenser. After the assay plates were incubated at a 37 C/5% CO2 incubator for 18 h, 3 uL of Dye Loading Buffer was transferred to the assay plate by a Flying Reagent Dispenser. The assay plates were incubated at 37 C for 1h. For agonist mode, 23 nL of compounds dissolved in DMSO, positive controls or DMSO only was transferred to the assay plate by a pin tool. The fluorescence intensity in the plates was measured using FDSS 7000EX kinetic plate reader for 2 min at 1 sec intervals.
For CSc1c(Cl)c(Cl)c(Cl)c(Cl)c1Cl, the Potency was “inactive”.
With CCC(=O)/C=C/c1ccc(OC)cc1 the Potency was “inactive”.
In the case of NNC(=O)OCc1ccccc1, the Potency was “inactive”.
CCCCC(CC)COS(=O)(=O)O (stereo not given) was tested, and the Potency was “inactive”.
With CO[C@]12C[C@@H](COC(=O)c3cncc(Br)c3)CN(C)[C@@H]1Cc1cn(C)c3cccc2c13 the Potency was 0.0849 µM (active).
In the case of Brc1cc2ccccc2c2ccccc12, the Potency was “inactive”.
For CCOc1ccc(NC(=O)CC(C)=O)cc1, the Potency was “inactive”.
With CCCCCCCCC(=O)OCC(C)OC(=O)CCCCCCCC (stereo not given) the Potency was “inactive”.
For O=S(=O)(c1cccc2cnccc12)N1CCCNCC1, the Potency was “inactive”.
CC1=C(Br)C(=O)C(Br)=C/C1=C(/c1ccccc1S(=O)(=O)O)c1cc(Br)c(O)c(Br)c1C was tested, and the Potency was “inactive”.
In the case of CCCCNC(=O)NCCCC, the Potency was “inactive”.
N#CCCOCCOCCC#N was tested, and the Potency was “inactive”.
For NO, the Potency was “inactive”.
With Cc1cc(NC(=O)C(=O)O)cc(C)c1Oc1ccc(O)c2c1CCC2 the Potency was “inactive”.
With COC(C)CCO (stereo not given) the Potency was “inactive”.
With CCN(Cc1cccnc1)C(=O)c1cccc(Cl)c1[C@]1(C)C(=O)N(Cc2ccc(OC)cc2OC)c2ccc(Cl)cc21 the Potency was “inactive”.
With Cc1ccccc1OCC(=O)O the Potency was “inactive”.
For O=C1c2ccccc2C(=O)N1CCc1noc(-c2ccc(CN3CCCCCC3)s2)n1, the Potency was “inactive”.
C=C(C)C1CC=C(C)C(=O)C1 (stereo not given) was tested, and the Potency was “inactive”.
With CCCCC(CC)COCCCN (stereo not given) the Potency was 17.2 µM (active).
Cc1ccc2c(c1)CCCN2 was tested, and the Potency was “inactive”.
In the case of CCCCNc1ccc(C(=O)OCCOCCOCCOCCOCCOCCOCCOCCOCCOC)cc1, the Potency was “inactive”.
In the case of CC(C)COC(=O)/C=C/c1ccccc1, the Potency was “inactive”.
In the case of Cc1ccc(C)c([N+](=O)[O-])c1, the Potency was “inactive”.
c1ccc2occc2c1 was tested, and the Potency was “inactive”.
N=C(N)N was tested, and the Potency was “inactive”.
CCc1ccc(C(c2ccc(CC)cc2)C(Cl)Cl)cc1 was tested, and the Potency was “inactive”.
CCOC(=O)CC(O)(CC(=O)OCC)C(=O)OCC was tested, and the Potency was “inactive”.
For Cc1ccccn1, the Potency was “inactive”.
With CN1CCC(OC(c2ccccc2)c2ccccc2)CC1 the Potency was “inactive”.
c1ccc(CN(Cc2ccccc2)Cc2ccccc2)cc1 was tested, and the Potency was “inactive”.
For NC(=O)Cn1c(=O)cc(CCN2CCN(c3nccc4sccc34)CC2)c2ccc(F)cc21, the Potency was “inactive”.
Clc1nc2ccccc2nc1Cl was tested, and the Potency was “inactive”.
In the case of Cc1ccc(C(=O)O)cc1[N+](=O)[O-], the Potency was “inactive”.
In the case of Cc1onc(-c2c(Cl)cccc2Cl)c1C(=O)Cl, the Potency was “inactive”.
Cc1cccc(OCCOc2cccc(C)c2)c1 was tested, and the Potency was “inactive”.
For Nc1cccc2c(N)cccc12, the Potency was “inactive”.
CC[C@@]1(c2ccccc2)NC(=O)N(C)C1=O was tested, and the Potency was “inactive”.
With COc1ccc(C(=O)c2ccc(C)cc2)c(O)c1 the Potency was “inactive”.
In the case of Nc1ccc(F)cc1F, the Potency was “inactive”.
